# Results reported in PubChem BioAssay AID686954 (Sanford-Burnham Center for Chemical Genomics, 2013).
# The campaign covered roughly 30,000 compounds. About 240 (0.8%) were called active. Many of the other results were omitted from the sample, so actives are more common in it than they were. Values without a mark were called inactive.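 Rule for the calls: active = at 10 µM dose, at least 30% inhibition, measured as corrected fluorescence normalized to stimulator and neutral control wells; inactive = the rest.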
# Target: Protein artemis (Homo sapiens) (UniProt Q96SD1)
# Test: blockers of Artemis DNA hairpin overhang cleavage – biochemical, fluorescence intensity, FAM/BHQ-1 hairpin substrate, primary screen (AID 686954)
# Conditions: recombinant Artemis, quenched FAM hairpin cleavage fluorescence; at 10 µM; stronger effect = higher value
# Chain of Protein artemis (Homo sapiens) (Q96SD1 whole entry, looked up): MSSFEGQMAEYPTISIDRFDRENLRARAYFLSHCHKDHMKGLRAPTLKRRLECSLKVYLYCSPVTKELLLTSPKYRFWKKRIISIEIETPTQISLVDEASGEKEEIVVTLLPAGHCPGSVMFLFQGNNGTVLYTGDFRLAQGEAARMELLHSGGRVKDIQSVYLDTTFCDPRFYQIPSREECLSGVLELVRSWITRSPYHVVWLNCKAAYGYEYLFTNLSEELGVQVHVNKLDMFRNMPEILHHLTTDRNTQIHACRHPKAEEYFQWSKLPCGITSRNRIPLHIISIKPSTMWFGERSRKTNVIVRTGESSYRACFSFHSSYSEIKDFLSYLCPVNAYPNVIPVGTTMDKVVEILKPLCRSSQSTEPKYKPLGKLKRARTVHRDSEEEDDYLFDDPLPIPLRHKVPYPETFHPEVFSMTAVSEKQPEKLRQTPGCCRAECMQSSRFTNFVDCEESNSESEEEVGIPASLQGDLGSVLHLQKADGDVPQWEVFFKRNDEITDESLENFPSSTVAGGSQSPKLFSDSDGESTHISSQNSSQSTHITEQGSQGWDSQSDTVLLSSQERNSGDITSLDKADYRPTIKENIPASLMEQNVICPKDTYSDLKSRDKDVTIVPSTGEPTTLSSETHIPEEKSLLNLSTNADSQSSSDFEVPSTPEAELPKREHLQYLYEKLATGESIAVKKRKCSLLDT
row,SMILES,inhibition
1,CC(=O)Cc1nsc(NC(=O)c2ccc(COc3ccc(C)cc3)o2)n1,-5.26%
2,COC(=O)CSC1=C(C#N)C(c2ccccc2OC)C(C(=O)OC)C(=O)N1 (stereo not drawn),-3.1%
3,O=C(c1ccccc1Oc1ccccc1)N1CCN(c2ccc(F)cc2)CC1,10.1%
4,Cc1ccc(NC(=S)NC(=O)c2ccc(-c3ccccc3)cc2)c(C)c1,8.05%
5,O=C(Cn1c(-c2cscn2)nc2ccccc21)Nc1ccc(Cl)cc1,6.18%
6,Cc1ccc(N2CCN(C3=NC(=O)/C(=C\c4cccs4)S3)CC2)cc1,30.4% (active)
7,CCOc1cccc(C(=O)Nc2cnn(Cc3ccccc3)c2)c1,0.76%
8,O=C(O)C1CC=CCC1C(=O)Nc1ccccc1C(=O)N1CCN(c2ccccc2)CC1 (stereo not drawn),11.9%
9,COc1ccc(OC)c(Nc2nc(-c3ccc(O)c(O)c3)cs2)c1,42.1% (active)
10,O=c1c2ccccc2nc2n1C(CSCc1ccccc1)CS2 (stereo not drawn),2.82%
11,Cc1oc2nc(SCC(=O)NCc3cccnc3)nc(N)c2c1C,2.99%
12,Cc1ccc(C(=O)OC2=CC(=O)CC(C)(C)C2)cc1,-0.31%
13,CC1(C)CCCC2=C1CC1C(=O)N(c3ccccc3)C(=O)C1C2 (stereo not drawn),-1.84%
14,CCNc1nc(N)nc(-c2cc(Cl)ccc2OC)n1,-15.5%
15,O=C(COc1cc(Cl)c(Cl)cc1Cl)NC(=O)NC1CCCC1,5.4%
16,CCOc1ccc2nc(SC(CC)C(=O)Nc3cc(C)on3)sc2c1 (stereo not drawn),-0.74%
17,COc1cccc(/C=N\Nc2nncc(-c3ccccc3)n2)c1,2.99%
18,CS(=O)(=O)n1nc(-c2ccccc2)nc1NCc1ccco1,-21.9%
19,CC(C)(C)Cc1nnc(NC(=O)c2cc(-c3ccccc3)nc3ccccc23)s1,13.6%
20,Cc1ccc(C(=O)Nc2c(C#N)c(C)c(C)n2Cc2ccccc2)cc1,-5.83%
21,COC(=O)C(C(=O)Nc1cccc(C)n1)C1CCCCCC1 (stereo not drawn),-2.41%
22,CC(=O)N1Cc2ccccc2CC1C(=O)O (stereo not drawn),-0.69%
23,CC1CCc2c(c3ccccc3[nH]c2=O)O1 (stereo not drawn),13.8%
24,N#CCCn1cnc2ccccc21,0.47%

row,SMILES,inhibition
1,C[C@H](NC(=O)NCCc1ccccc1)C(=O)O,-9.76%
2,Cc1cc(N=CC2=C(O)CCCC2=O)no1,-4.13%
3,O=c1c2ccccc2nc2n1C(CSc1ccc(Cl)cc1)CN2 (stereo not drawn),3.79%
4,O=C(Nc1ccccc1Cl)O/N=C(/c1ccccc1)c1ccccn1,6.79%
5,CC(=O)NNc1cc(=O)c2c(=O)n(C)c(=O)n(C)c2[nH]1,1.01%
6,O=C(Nc1nnc(SCc2ccccc2)s1)c1ccco1,12.4%
7,Cc1ccc(SCC(=O)Nc2ncc(C)s2)cc1,3.54%
8,COc1ccc(CN2CCn3ncc(C(=O)Nc4ccc(Cl)cc4Cl)c3C2=O)cc1,-5.33%
9,CC(=O)Oc1ccc(NC(=O)CCC2CCCCC2)c(C(=O)O)c1,-1.44%
10,CCc1ccc(/C=N/NC(=O)c2ccc(OC3CCCC3)cc2)s1,14.9%
11,COc1ccc(-c2nn(-c3ccccc3)cc2C(=O)Nc2nccs2)cc1OC,27.5%
12,O=C(N/N=C/c1ccsc1)c1cc(O)cc(O)c1,10.2%
13,CNS(=O)(=O)c1cnccc1N1CCN(c2cccc(C)c2)CC1,2.37%
14,O=C(COc1ccc(/C=N/NS(=O)(=O)c2ccccc2)cc1)NCCc1ccccc1,5.78%
15,COc1ccc(/C(O)=C2/C(=O)C(=O)N(c3nc(C)c(C)s3)C2c2ccco2)cc1 (stereo not drawn),8.17%
16,COC(=O)C1=C(Nc2ccc(OC)cc2)C=C(C)C(C(=O)OC)C1c1ccc(C)cc1 (stereo not drawn),-2.07%
17,COCCNCCOCCOc1cccc(OC)c1,-0.71%
18,CC(C)(CSc1nncn1/N=C/c1ccco1)NS(=O)(=O)c1ccc(Cl)cc1,-7.17%
19,COc1ccc(C(=O)N2CC3(C)CC2CC(C)(C)C3)cc1OC (stereo not drawn),-3.98%
20,COc1cc(C(=S)N2CCOCC2)cc(OC)c1OC(=O)c1cc([N+](=O)[O-])cc([N+](=O)[O-])c1,5.88%
21,O=C1CC(C(F)(F)C(F)(F)C(F)(F)C(F)(F)F)=Nc2ccccc2N1,-10.2%
22,CSc1nc(C)cc(SC(C(C)=O)C(=O)Nc2ccccc2)n1 (stereo not drawn),-3.91%
23,c1ccc(-c2nccc(-c3ccc(-n4cnc5ccccc54)cc3)n2)nc1,100% (active)
24,CC(C)OC(=O)CN1C(=O)c2ccccc2C1=O,-7.81%
